{"source": "PubChem BioAssay", "note": "Unmarked numbers belong to inactive results. No rule for the calls is given here."}
{"molecular_target": "Lethal factor (Bacillus anthracis) (UniProt P15917)", "sequence (P15917 whole entry, looked up)": "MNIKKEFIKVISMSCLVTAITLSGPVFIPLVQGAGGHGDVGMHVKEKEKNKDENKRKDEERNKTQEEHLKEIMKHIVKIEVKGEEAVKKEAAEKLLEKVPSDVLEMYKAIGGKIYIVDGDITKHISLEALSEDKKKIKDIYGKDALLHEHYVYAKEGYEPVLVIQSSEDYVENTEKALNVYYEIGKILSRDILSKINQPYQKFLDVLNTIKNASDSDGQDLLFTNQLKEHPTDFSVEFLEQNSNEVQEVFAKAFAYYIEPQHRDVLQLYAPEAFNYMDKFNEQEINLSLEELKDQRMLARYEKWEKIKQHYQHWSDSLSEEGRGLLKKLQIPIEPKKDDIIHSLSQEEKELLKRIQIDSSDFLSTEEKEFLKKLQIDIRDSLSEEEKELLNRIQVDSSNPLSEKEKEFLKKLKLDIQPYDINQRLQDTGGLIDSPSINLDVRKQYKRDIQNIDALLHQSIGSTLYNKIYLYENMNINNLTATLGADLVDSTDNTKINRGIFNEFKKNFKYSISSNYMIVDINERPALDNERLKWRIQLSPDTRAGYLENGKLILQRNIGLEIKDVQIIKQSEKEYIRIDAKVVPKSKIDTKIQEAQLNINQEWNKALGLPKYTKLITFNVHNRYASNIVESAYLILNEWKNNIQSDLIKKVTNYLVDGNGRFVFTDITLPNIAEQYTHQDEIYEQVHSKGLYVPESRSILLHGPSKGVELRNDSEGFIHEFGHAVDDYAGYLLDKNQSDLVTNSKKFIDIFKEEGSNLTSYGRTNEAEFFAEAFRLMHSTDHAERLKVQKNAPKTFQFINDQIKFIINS", "assay": "Lethal factor protease inhibitors, Bacillus anthracis, multiplex microsphere cleavage assay, validation set (AID 588461)", "conditions": "flow cytometry, at 10 µM, stronger effect = higher value", "units": {"inhibition": "%"}}
{"smiles": "O=c1c(-c2ccc3c(c2)OCCO3)coc2cc(OC3OC(CO)C(O)C(O)C3O)ccc12", "note": "(stereo unspecified)", "inhibition": 6.4}
{"smiles": "CCOC(=O)C(Cc1cc(C(C)=O)ccc1OC(C)C)C(=O)OCC", "inhibition": -1.9}
{"smiles": "CN1CCN(C2=Nc3cc(Cl)ccc3Nc3ccccc32)CC1", "inhibition": -6.6}
{"smiles": "NC(=O)c1cnccn1", "inhibition": 5.7}
{"smiles": "Cc1ccc2[nH]c3c(=O)n(CCc4cnc[nH]4)cnc3c2c1", "inhibition": -10.5}
{"smiles": "O=C1OC(c2ccccc2)=C/C1=C/c1cccs1", "inhibition": 0.7}
{"smiles": "CC(C)(CO)CNC(=O)CC1C(=O)NCCN1CC(c1ccccc1)c1ccccc1", "note": "(stereo unspecified)", "inhibition": 0.3}
{"smiles": "NS(=O)(=O)c1cc2c(cc1Cl)NCNS2(=O)=O", "inhibition": -4.7}
{"smiles": "Cc1c(OCC(=O)NC(Cc2c[nH]c3ccc(O)cc23)C(=O)O)ccc2c3c(c(=O)oc12)CCC3", "note": "(stereo unspecified)", "inhibition": 3.7}
{"smiles": "Nc1cccc2c1nnn2C1OC(CO)C(O)C(O)C1O", "note": "(stereo unspecified)", "inhibition": 3.5}
{"smiles": "CCCN(CCC)C(=O)C(CCC(=O)O)NC(=O)c1ccccc1", "note": "(stereo unspecified)", "inhibition": 8.6}
{"smiles": "CC1=C(C)C(=O)C(CCCCC#CCCCC#CCO)=C(C)C1=O", "inhibition": -2.3}
{"smiles": "CCSC(=O)CCCCCCCCCCCO", "inhibition": 14.5}
{"smiles": "O=C(O)/C=C/c1cccc(OCc2ccccc2)c1", "inhibition": 3.3}
{"smiles": "CC(=O)Oc1ccc2occ(/C=N/c3cc(=O)[nH]c(=S)[nH]3)c(=O)c2c1", "inhibition": -4.2}
{"smiles": "O=C(Nc1ccc(N2CCOCC2)cc1)c1ccc(-c2ccccc2[N+](=O)[O-])o1", "inhibition": -10.4}
{"smiles": "CCOCCCNCc1cn(-c2ccc(F)cc2F)nc1-c1ccccc1C", "inhibition": -0.3}
{"smiles": "Cc1ccc(CSCC(=O)NCCCN2CCOCC2)cc1", "inhibition": 3.8}
{"smiles": "CC(C)C12CN3CC(C(C)C)(CN(C1)C3c1ccccc1O)C2=O", "note": "(stereo unspecified)", "inhibition": -5.3}
{"smiles": "CCOC(=O)N1CCN(Cc2nc(Cc3cccc(F)c3)no2)CC1", "inhibition": 3.3}
{"smiles": "NC(N)=N/N=C/c1c(Cl)cccc1Cl", "inhibition": 0.5}
{"smiles": "CC(=O)Nc1c(I)c(NC(C)=O)c(I)c(C(=O)O)c1I", "inhibition": 0.5}
{"smiles": "Cc1occc(=O)c1O", "inhibition": -1.7}
{"smiles": "Cc1cccc(Nc2ccccc2C(=O)O)c1C", "inhibition": -6}
{"smiles": "CC(CN1c2ccccc2Sc2ccccc21)N(C)C", "note": "(stereo unspecified)", "inhibition": -11.5}
{"smiles": "Cc1ccc(S(=O)(=O)N[C@@H](Cc2ccccc2)C(=O)CCl)cc1", "inhibition": 3.4}
{"smiles": "CCc1cc(-c2[nH]ncc2-c2ccc3c(c2)OCO3)c(O)cc1O", "inhibition": 2.3}
{"smiles": "NS(=O)(=O)c1cc2c(cc1Cl)NC(CSCc1ccccc1)=NS2(=O)=O", "inhibition": -2.3}
{"smiles": "OC(CCN1CCCCC1)(c1ccccc1)C1CCCCC1", "note": "(stereo unspecified)", "inhibition": 1}
{"smiles": "O=C(Nc1ncc2c(n1)CC(c1ccco1)CC2=O)c1ccco1", "note": "(stereo unspecified)", "inhibition": -10.4}
{"smiles": "CC(=O)[C@@]1(O)CC[C@H]2[C@@H]3CCC4=CC(=O)CC[C@]4(C)[C@H]3CC[C@@]21C", "inhibition": -5.7}
